The values that follow come from PubChem BioAssay AID602292 (National Center for Advancing Translational Sciences (NCATS), 2012).

Among all 1,300 compounds or so, about 380 (29%) were called active. Not shown: some 37% with an inconclusive outcome. Calls follow the shape of the dose curve; as a rule, active = well fitted inhibition curve with a large enough effect; inconclusive = small, poorly fitted or top-dose-only effect; inactive = flat fitted curve, though single readings scatter. Some of the results follow.
Potency is read from the fitted curve at half-maximal effect.

The target in this experiment is Thyrotropin receptor (Homo sapiens) (UniProt P16473). The experiment can be described thus: qHTS for antagonists of the Thyroid Stimulation Hormone Receptor: Hit Validation in Primary Screen. Also: nearly all actives have a fitted effect of over 80% in size. Conditions: TSHR-expressing cells, cAMP antagonist mode; series mostly up to 58 µM. From the text: The thyroid-stimulating hormone receptor (TSHR) is a member of the 7 trans-membrane-spanning receptor (7TMR) family of cell surface receptors. TSHR-mediated hyperthyroidism is important in thyroid pathology. The development of small molecule antagonists of TSHR may lead to therapeutic approaches for TSHR-mediated hyperthyroidism caused by constitutively activating mutations or stimulating auto-antibodies associated with Graves' disease. Graves' disease is the leading cause of hyperthyroidism and is caused by autoantibodies that stimulate TSHR (TsAbs) causing thyroid growth and unregulated overproduction of thyroid hormones and existing treatments have liabilities (agranulocytosis). In addition, TSHRs are known to be expressed in multiple extrathyroidal tissues including bone, brain, kidney, testis, fat and cells of the immune system but the role of the TSHR in these tissues is not clear. Therefore, TSHR antagonists/inverse agonists could be used as probes of extrathyroidal TSHR function. Finally, TSHR inverse agonists, which are a subclass of antagonists that inhibit agonist-independent (or basal or constitutive) TSHR signaling, could be used to inhibit TSH-independent signaling in patients with recurrent or metastatic thyroid cancer who are receiving thyroid hormone to suppress TSH.
Thyrotropin receptor (Homo sapiens), sequence (P16473 whole entry, looked up): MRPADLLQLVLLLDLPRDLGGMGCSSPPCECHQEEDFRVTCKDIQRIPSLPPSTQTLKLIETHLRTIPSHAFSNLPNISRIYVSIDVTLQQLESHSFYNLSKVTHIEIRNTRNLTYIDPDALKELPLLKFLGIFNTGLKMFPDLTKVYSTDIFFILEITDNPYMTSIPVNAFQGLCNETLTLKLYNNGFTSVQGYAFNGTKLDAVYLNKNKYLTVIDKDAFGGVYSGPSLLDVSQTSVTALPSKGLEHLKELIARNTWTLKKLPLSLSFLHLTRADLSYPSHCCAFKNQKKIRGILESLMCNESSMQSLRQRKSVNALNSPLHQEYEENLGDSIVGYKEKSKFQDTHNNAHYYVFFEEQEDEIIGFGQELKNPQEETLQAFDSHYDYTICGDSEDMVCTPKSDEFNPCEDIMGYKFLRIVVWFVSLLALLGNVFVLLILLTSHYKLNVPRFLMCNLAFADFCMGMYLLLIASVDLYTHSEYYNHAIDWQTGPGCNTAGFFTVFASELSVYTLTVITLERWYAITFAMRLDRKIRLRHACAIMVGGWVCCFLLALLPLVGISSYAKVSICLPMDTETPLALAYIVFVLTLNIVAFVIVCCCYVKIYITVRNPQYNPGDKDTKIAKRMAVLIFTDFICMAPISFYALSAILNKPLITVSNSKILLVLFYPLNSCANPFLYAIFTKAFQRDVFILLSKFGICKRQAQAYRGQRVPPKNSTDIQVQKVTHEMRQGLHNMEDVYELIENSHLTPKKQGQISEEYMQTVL
In collaboration between scientist from the NCGC and the NIDDK, a miniaturized HTRF high-throughput screen was developed. It's a cell based assay, where an anti cAMP antibody contains a fluorescent cryptate tag (excitation 337 nm; emission 620 nm) and the acceptor is cAMP-d2 (excitation 620 nm; emission 665 nm). When antibody and cAMP-d2 interact and are excited by a 337 nm light, a FRET occurs resulting in emission at 665 nm. The assay is competition between cAMP-d2 and cAMP (from the cell lysate). The homogeneous protocol allows for one step dispense after stimulation that is automation friendly. This is a hit validation assay using the primary screen format.
NIH Chemical Genomics Center [NCGC]
NIH Molecular Libraries Probe Centers Network [MLPCN]
Assay Provider: Marvin Gershengorn, NIDDK
1. 3ul of 200 TSHR freshly harvested cells/well are dispensed into a 1536 TC-treated white solid bottom plate.
2. Through pintool addition, 23nl of compounds and control in 100% DMSO are added to the plate.
3. Then 1ul of EC80 TSH (4nM final) is added to the plate.
4. Assay is incubated at 37 deg C for 2 hours.
5. 2ul of cAMP antibody diluted 1:20 in lysis buffer is added.
6. Immediately following, 2ul of d2 diluted 1:20 in HBSS is added seperately.
7. The assay is incubated for 30 minutes at ambient room temperature.
8. The result is obtained by using a ViewLux read-out with HTRF settings.
`COC(=O)C1=C(c2ccc(-c3ccccc3)c(F)c2)C[C@@H]2CC[C@H]1N2C(=O)NCC1CC1`: the Potency was 23.9 µM (active).
The figure for `Oc1ccc(Cl)cc1Cc1cc(Cl)ccc1O` is 30.1 µM (active); for `Cc1nc2ccccc2c(=O)n1-c1cccc(C(F)(F)F)c1` it is “inactive”.
The figure for `O=C(Nc1ccc(Oc2ccc(Cl)cc2)c(Cl)c1)c1cc(I)cc(I)c1O` is 1.51 µM (active); for `COC(=O)C1=C(c2ccc(-c3ccccc3)c(F)c2)C[C@@H]2CC[C@H]1N2C(=O)NCc1ccco1` it is 21.3 µM (active).
For `COC(=O)C1=C(c2ccc(-c3ccccc3)c(F)c2)C[C@@H]2CC[C@H]1N2C(=O)NCCOc1ccccc1`, the Potency was 5.36 µM (active).
In the case of `N#CC(C#N)=NNc1ccc([N+](=O)[O-])cc1`, the Potency is 2.69 µM (active).
For the compound `Nc1ccc(C2(c3ccc(N)cc3)c3ccccc3-c3ccccc32)cc1`, the Potency is 6.01 µM (active).
The entry for `COc1cc(C(C)=O)ccc1OC(=O)N(C)c1ccccc1` is “inactive”; for `COC(=O)C1=C(c2ccc(OC(F)(F)F)cc2)C[C@@H]2CC[C@H]1N2C(=O)N1CCC(C)CC1` it is 30.1 µM (active).
As for `CCN(CC)S(=O)(=O)c1ccc(NN=C(C#N)C#N)cc1`, the Potency is 6.01 µM (active).
For `COC(=O)C1=C(c2ccc(OCc3ccccc3)cc2)C[C@@H]2CC[C@H]1N2C(=O)NCc1cccc(OC)c1` the value was “inactive”; for `COC(=O)C1=C(c2ccc(-c3ccccc3)c(F)c2)C[C@@H]2CC[C@H]1N2C(=O)NCCCOC(C)C`, 23.9 µM (active).
`O=C(Nc1ccc2ccccc2c1)c1nn(C23CC4CC(CC(C4)C2)C3)cc1Br`: the Potency entry is “inactive”.
With `CNc1cc(Cl)c2nonc2c1[N+](=O)[O-]`, the Potency was 4.78 µM (active).
For `Cc1ccc(-n2c(C)nc3ccccc3c2=O)c(C)c1` the value was “inactive”; for `COC(=O)C1=C(c2ccc(-c3ccccc3)c(F)c2)C[C@@H]2CC[C@H]1N2C(=O)NCCc1ccccc1`, 6.01 µM (active); for `COc1cc(N2C(=O)CC(=O)NC2=O)cc(OC)c1OC`, “inactive”.
Regarding `N#CC(C#N)=NNc1ccc(-n2ccc(C(F)(F)F)n2)cc1`, the Potency was 2.39 µM (active).
The entry for `CC12CCC3C(CC=C4CC5(CCC43C)OCCO5)C1CCC2=O` (centres undefined) is “inactive”; for `O=C(C1CCN(c2nc3ccc(Br)cc3s2)CC1)N1CCC2(CC1)OCCO2` it is 30.1 µM (active); for `COC(=O)C1=C(c2ccc(-c3ccccc3)c(F)c2)C[C@@H]2CC[C@H]1N2C(=O)NC(C)C` it is 23.9 µM (active).
The entry for `CNc1ccc2oc(C[C@H]3O[C@@]4(CC[C@H]3C)O[C@H]([C@H](C)C(=O)c3ccc[nH]3)[C@H](C)C[C@H]4C)nc2c1C(=O)O` is “inactive”; for `Cc1ccccc1-c1nc(CS(=O)CC(=O)N2CCC3(CC2)OCCO3)c(C)o1` (centres undefined) it is “inactive”.
